Test results from PubChem BioAssay AID2112 (National Center for Advancing Translational Sciences (NCATS), 2009).
In all, about 240,000 compounds went through this assay and about 15 (0.006%) were called active. The call rests on the fitted dose curve; in most records, active means well fitted inhibition curve with a large enough effect; inconclusive means small, poorly fitted or top-dose-only effect, or effect the other way, or another doubt; inactive means no such curve, though single readings can be large or run the other way. Not all results are given here. Where a SMILES comes first, the peptide text is derived from it.

Target: Lysosomal alpha-glucosidase (Homo sapiens) (UniProt P10253)
Assay: qHTS Assay for Inhibitors and Activators of Human alpha-Glucosidase From Spleen Homogenate
Settings: 4-MU-alpha-glucoside fluorescence; series mostly up to 79.9 µM
Source text: NIH Chemical Genomics Center [NCGC] NIH Molecular Libraries Probe Production Centers Network [MLPCN] MLPCN Grant: R03 MH084841-01 Assay Submitter (PI): Wei Zheng NCGC Assay Overview: Alpha-glucosidase is responsible for the hydrolysis of terminal, non-reducing 1,4-linked alpha-D-glucose residues, which releases alpha-D-glucose. It is a lysosomal hydrolase that is required for the degradation of a small percentage (1-3%) of cellular glycogen in humans. Deficiency of this enzyme results in glycogen-storage disease type II (GSDII), also referred to as Pompe disease, an autosomal recessive disorder. Structurally normal glycogen is accumulated in the lysosomes and cytoplasm in affected patients, primarily in muscle tissues. Excessive glycogen storage within lysosomes may interrupt normal functioning of other organelles and leads to cellular injury. In turn, this leads to enlargement and dysfunction of the entire organ involved (eg: cardiomyopathy and muscle weakness). It has been reported that the improper folding and trafficking of alpha-glucosidase resulting from genetic mutations may account for a significant number of Pompe patients. […] We optimized this alpha-glucosidase assay in 1536-well plate format for identification of novel small molecule inhibitors or activators with structures other than the sugar analogs in order to develop new pharmacological chaperones. In particular, this assay is directed towards discovering compounds active in a more natural setting, tissue homogenate, that may have been missed by screens of the purified enzyme under more stringent conditions.
NCGC Assay Protocol Summary: This is a fluorogenic enzyme assay with 4-methylumbelliferyl-alpha-D-glucopyranoside as the substrate and human spleen homogenate containing alpha-glucosidase as the enzyme preparation. Upon hydrolysis of this fluorogenic substrate, the resulting product, 4-methylumbelliferone (which excites at 365 nm and emits at 440 nm) can be detected by a fluorescence plate reader. Data were normalized to the controls for basal activity (without enzyme) and 100% activity (with enzyme). The AC50 values were determined from concentration-response data modeled with the standard Hill equation. Assay buffer: 50 mM citric acid (titrated with potassium phosphate to pH 5.0), 0.01% Tween-20 (pH 5.0 is an optimal condition for this enzyme assay) 1536-well assay protocol for the alpha-glucosidase from human spleen homogenate: (1) Add 2 ul/well spleen homogenate (1 ug) (2) Add 23 nL compounds in DMSO solution. The final titration was 0.5 nM to 58 uM. (3) Add 2 ul of substrate (1 mM final) (4) Incubate at 37 C for 40 min (5) Add 2 ul stop solution (1M NaOH and 1M Glycine mixture, pH 10) (6) Detect the assay plate in a ViewLux plate reader (PerkinElmer) with Ex=365 nm and Em=440nm. Keywords: Alpha-glucosidase, Pompe Disease, pharmacological chaperone, chaperone therapy, high throughput screening, alpha-glucosidase inhibitor, MLSMR, MLSCN, NIH Roadmap, qHTS and NCGC

outcome, inactive:
Cc1nc(-c2ccccc2)sc1-c1nc(-c2ccccc2)ncc1S(=O)(=O)c1ccccc1
CO[C@@]12[C@@H](COC(N)=O)C3=C(C(=O)C(C)=C(N)C3=O)N1C[C@@H]1N[C@@H]12
Cc1ccc2nc(/C(C#N)=C\c3ccc(OC(=O)c4cccs4)cc3)[nH]c2c1
COc1c(O)c2c(=O)cc(OC)c3c4c(OC)cc(=O)c5c(O)c(OC)c6c(c(c1C[C@@](C)(O)[C@H]6C(C)=O)c23)c54
Clc1ccc(C[n+]2cc(-c3ccc(Cl)cc3)n3c2CCC3)cc1
COc1ccc(NC2=CC(=S)NC(C)(C)C2)cc1
O=C(NCC1CC1)C1(C(F)(F)F)C/C(=C\CCO)CCCO1 (configuration not stated)
COc1cc2[nH]c(=O)n(Cc3ccc(C(=O)NC4CCN(Cc5ccccc5)CC4)cc3)c(=O)c2cc1OC
COC(=O)C(CC(C)C)NS(=O)(=O)c1cc(Br)ccc1Br (configuration not stated)
C=C1CCN(Cc2ccc(OC)cc2)S(=O)(=O)c2ccccc21
CCOc1cc(C2C(C(=O)OC(C)C)=C(C)NC3=C2C(=O)CCC3)cc([N+](=O)[O-])c1O (configuration not stated)
Cc1ccccc1N/C(SCc1ccc(Cl)cc1)=C(/C#N)C(N)=O
Cc1c(-c2ccccc2)n[nH]c1C(=O)N=Nc1c(O)[nH]c2ccccc12
Cc1cc(C)c(NC(=O)CN2C(=O)NC(Cc3ccccc3)C2=O)c(C)c1 (configuration not stated)
CC(=O)c1c(N2CCN(c3ccc(F)cc3)CC2)nc(=S)n(-c2ccccc2)c1C
O=C(CP(=O)(c1ccccc1)c1ccccc1)N1CCOCC1
Cc1nn(CCOc2ccc(Br)cc2)c(C)c1[N+](=O)[O-]
COc1cc(OC)c2c(C)cc(=O)oc2c1C(CCN1CCCCC1)c1ccc(N(C)C)cc1 (configuration not stated)
Cc1ccc(-c2nc(C)sc2CC(=O)OCC(=O)Nc2c(F)cccc2F)cc1
CCCCCCCC[C@@H](O)/C=C/C=C/C=C\[C@@H](O)CCCC(=O)O
COc1ccc(CN2CCC(=O)c3ccccc3S2(=O)=O)cc1
COc1ccc(C2CC(O)(c3ccccc3)Oc3cc(C)cc(C)c32)cc1 (configuration not stated)
COC(=O)[C@@]1(C)C=C[C@@H](Cc2ccccc2)N1C(C)=O
O=C(C1CCN(c2nnc(-n3cccc3)s2)CC1)N1CCc2ccccc2C1
O=C(CSc1ccccn1)Nc1nc2c(ccc3ccccc32)s1
CC(C)C(NS(=O)(=O)c1ccc(-c2ccc(Br)cc2)cc1)C(=O)O (configuration not stated)
C[C@@H](O)[C@@H]1NC(=O)[C@H](CCCCN)NC(=O)[C@H](Cc2c[nH]c3ccccc23)NC(=O)[C@H](Cc2ccccc2)NC(=O)[C@H](Cc2ccccc2)NC(=O)[C@H](CC(N)=O)NC(=O)[C@H](CCCCN)NC(=O)[C@@H](NC(=O)[C@@H]2CCCN2)CSSC[C@@H](C(=O)N[C@@H](CCCCN)C(=O)O)NC(=O)[C@H](CO)NC(=O)[C@H](CO)NC(=O)[C@H](Cc2ccccc2)NC1=O (HELM PEPTIDE1{P.C.K.N.F.F.W.K.T.F.S.S.C.K}$PEPTIDE1,PEPTIDE1,2:R3-13:R3$$$V2.0)
